Outcome and AC50 data for 16 compounds are collected here from PubChem BioAssay (EPA / NIEHS).

Test [1] has as its target Cellular tumor antigen p53 (Homo sapiens) (UniProt P04637). The test can be described thus: TOX21_p53_BLA_p3_ratio: Tox21 HCT-116 p53 Agonism Beta-lactamase Assay, Ratio, Phase 3 (AID 2283596). An outline of the steps: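 HCT116 p53-bla cells (4000/well) given compound in DMSO (217-fold dilution) after 5 h, incubated 16 h at 37C. CCF4-AM substrate 2 h at room temperature; 460/530 nm emission ratio, gain fitted against DMSO.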

In test [2] the target is Thyroid hormone receptor alpha (Rattus norvegicus) + Thyroid hormone receptor beta (Rattus norvegicus) (UniProt P18113+P63059). The test can be described thus: TOX21_TR_LUC_GH3_Antagonist_Followup: Tox21 GH3 Thyroid Hormone Receptor Antagonism Luciferase Follow-Up Assay (AID 2283942). An outline of the steps: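 Confirmatory qHTS, antagonist mode: T3 (1.0 nM final) + test cpd, 15 conc, 92 uM–5nM final, GH3 rat pituitary line, 24 h, 37C. Luc reporter, RLU vs DMSO.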

The target in another test is THRB (gene 7068) (UniProt P10828). The test can be described thus: TOX21_TRB_BLA_Antagonist_Followup_ratio: Tox21 Thyroid Hormone Receptor beta Antagonism Beta-lactamase (BLA) Follow-Up Assay, Ratio (AID 2283958). An outline of the steps: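 HEK293T cells with a GAL4-TRb LBD fusion and UAS-bla reporter, 3,000 cells/well in phenol red-free DMEM with 2% charcoal-stripped FBS. Exposed 18 h at 37C to 11 concentrations in triplicate; CCF4 460:530 nm ratio after 2 h, DMSO-referenced.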

Test [3] in a line: TOX21_TRB_BLA_Antagonist_Followup_viability: Viability Assessment in the Tox21 Thyroid Hormone Receptor beta Antagonism Beta-lactamase (BLA) Follow-Up Assay (AID 2283961). An outline of the steps:
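HEK293T cells with GAL4-human TRβ LBD and UAS-bla reporter, 3,000 cells/well in 2% charcoal-stripped FBS medium; 11-point concentrations in triplicate, 18 h at 37C. Viability from ATP by CellTiter-Glo luminescence, 30 min RT, same plates.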

For test [4], the target named is Retinoic acid receptor RXR-alpha (Homo sapiens) (UniProt P19793). The test can be described thus: TOX21_TR_RXR_BLA_Antagonist_Followup_ratio: Tox21 Thyroid Hormone Receptor beta Retinoid X Receptor alpha (RXRa) Antagonism Beta-lactamase (BLA) Follow-Up Assay, Ratio (AID 2283972). An outline of the steps:
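RXRa-UAS-bla HEK293T cells, 2,500/well in phenol red-free DMEM with 2% charcoal-stripped FBS, 5 h attachment, then compounds (11 concentrations, triplicate) for 16 h at 37C; FRET-B/GCCF4-AM substrate 2 h RT; 460:530 nm ratio, loss of signal vs DMSO.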

The nature of test [5]: TOX21_TR_RXR_BLA_Antagonist_Followup_viability: Viability Assessment in the Tox21 Thyroid Hormone Receptor beta Retinoid X Receptor alpha (RXRa) Antagonism Beta-lactamase (BLA) Follow-Up Assay (AID 2283979). Put shortly: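 Follow-up compounds (11 concentrations, triplicate) were incubated 16 h at 37C/5% CO2 with HEK293T RXRa-bla cells seeded at 2,500/well in charcoal-stripped-serum medium. ATP content by CellTiter-Glo luminescence gave viability; curves fitted in both directions against DMSO.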

Test [6] is described as follows: TOX21_p53_BLA_p4_viability: Viability Assessment in the Tox21 HCT-116 p53 Agonism Beta-lactamase Assay, Phase 4 (AID 2283597).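 Note: hits lower the luminescence signal meaning cytotoxicity.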 An outline of the steps: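 HCT-116 p53-bla cells, 4000/well, dosed after 5 h attachment and incubated 16 h at 37 °C, 5% CO2. Viability from CellTiter-Glo ATP luminescence after 30 min at room temperature, taken after the beta-lactamase read; loss of signal indicates cytotoxicity.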

The target of test [7] is Cellular tumor antigen p53 (Homo sapiens) (UniProt P04637). The test can be described thus: TOX21_p53_BLA_p5_ratio: Tox21 HCT-116 p53 Agonism Beta-lactamase Assay, Ratio, Phase 5 (AID 2283599). Put shortly: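 Beta-lactamase reporter ratio (blue 460 nm over green 530 nm, 405 nm excitation) after 2 h CCF4-AM loading, in HCT-116 cells exposed 16 h at 37 C to compounds pinned at 217-fold dilution. Increases relative to DMSO baseline scored.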

The target is the same in test [8]. Nature of the test: TOX21_p53_BLA_p4_ratio: Tox21 HCT-116 p53 Agonism Beta-lactamase Assay, Ratio, Phase 4 (AID 2283601). Put shortly:
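Signal is the blue/green (460nm/530nm) ratio of cleaved versus uncleaved CCF4-AM substrate, read after 2 h substrate loading. Cells were HCT116 carrying the p53-responsive beta-lactamase reporter, dosed 16 h at 37C, 5% CO2; CellTiter-Glo measured in parallel.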

Test [9] concerns the target PGR (gene 5241) (UniProt P06401). Nature of the test: TOX21_PR_BLA_Followup_Antagonist_ratio: Tox21 HEK293 Progesterone Receptor (PR) Antagonism Beta-lactamase Follow-Up Assay, Ratio (AID 2283934). An outline of the steps: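 PR-UAS-bla HEK293T cells, 3,000/well in 2% charcoal-stripped FBS, given compound plus 1nM R5020 agonist for 16 hr at 37C. Beta-lactamase FRET substrate 2 hours, ratio cleaved/uncleaved fluorescence; viability by CellTiter-Glo in same wells.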

Test [10] is described as follows: TOX21_PR_BLA_Followup_Agonist_viability: Viability Assessment in the Tox21 HEK293 Progesterone Receptor (PR) Agonism Beta-lactamase Follow-Up Assay (AID 2283935).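 Note: signal loss means lower viability so actives are cytotoxic.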 An outline of the steps:
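PR-UAS-bla HEK293T cells in 2% charcoal-stripped FBS medium, plated 6 hr before compound addition, exposed 16 hr at 37C. Viability read by CellTiter-Glo ATP luminescence after 30 min at room temperature, in the same wells as the beta-lactamase readout.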

Test [11] can be described thus: TOX21_PR_BLA_Followup_Antagonist_viability: Viability Assessment in the Tox21 HEK293 Progesterone Receptor (PR) Antagonism Beta-lactamase Follow-Up Assay (AID 2283936).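 Note: hits lower the luminescence signal meaning cytotoxicity.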 Put shortly:
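PR-UAS-bla HEK293T cells (3,000/well, 2% charcoal-stripped FBS) given compound plus R5020 agonist, 16 h at 37C. CellTiter-Glo added after bla read, 30 min at room temperature; luminescence loss indicates cytotoxicity.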

Test [12] deals with PGR (gene 5241) (UniProt P06401). The test can be described thus: TOX21_PR_LUC_Followup_Agonist: Tox21 HEK293 Progesterone Receptor (PR) Agonism Luciferase Follow-Up Assay (AID 2283937; active = hit-call score of the fitted dose curve at least 0.9, where 1 is the maximum; inactive = score below 0.9). An outline of the steps: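 HEK293-PR-A-luc cells, conditioned 5 days in 10% charcoal-stripped FBS medium, seeded 3,000/well for 5 h, then compound-treated 16 h at 37C. ONE-Glo luminescence read after 30 min at room temperature; gain of signal versus DMSO.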

For test [13] the target is unchanged. Nature of the test: TOX21_PR_LUC_Followup_Antagonist: Tox21 HEK293 Progesterone Receptor (PR) Antagonism Luciferase Follow-Up Assay (AID 2283938).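 Note: curve fitted upward as signal gain over DMSO baseline despite antagonist label.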 An outline of the steps: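 HEK293-PR-A-luc cells, 3,000/well, preincubated 5 h at 37C before compound addition in DMSO; 16 h compound exposure at 37C. ONE-Glo luciferase luminescence read after 30 min at room temperature, fitted relative to DMSO baseline.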

In test [14] the test system is Thyroperoxidase (TPO), gene 54314. The test can be described thus: CCTE_Simmons_AUR_rTPO: CCTE's Amplex UltraRed Assay for Thyroperoxidase (TPO) Inhibition, Simmons Lab (AID 2283662).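 For AC50: potency for loss of signal meaning inhibition of peroxidase activity.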 Put shortly:
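Rat thyroid microsomes (5 ug protein) with 25 uM Amplex UltraRed and 300 uM H2O2 in 200 mM phosphate buffer, 30 min at 37C in dark; fluorescence 544/590 nm. Eight concentrations, 5 nM–87.5 uM final, 0.5% DMSO, triplicate biological replicates.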

Test [15] in a line: CCTE_Simmons_CellTiterGLO_HEK293T: Viability Assessment in CCTE's Assays for Thyroperoxidase (TPO) Inhibition, Simmons Lab (AID 2283665). Put shortly: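 HEK293T cells in DMEM with 1% FBS, dosed 24 h at 37C with 8 concentrations, 5 nM–87.5 uM final, 0.5% DMSO. ATP measured by CellTiter Glo luminescence; loss of signal vs DMSO, three biological replicates.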
The target in test [16] is Luciferin 4-monooxygenase (Photinus pyralis) (UniProt P08659). Nature of the test: CCTE_Simmons_QuantiLum_inhib_2: CCTE's Firefly Luciferase Inhibition Assay, Simmons Lab (AID 2283767).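 For AC50: potency for inhibitors that lower luciferase luminescence relative to DMSO.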 Put shortly: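 Cell-free recombinant firefly luciferase (5 ng/well) in 200mM potassium phosphate with 1 mg/ml BSA, 30 min at 37C with 8 concentrations from 5 nM to 87.5 uM [final], 0.5% DMSO. Luminescence read after D-luciferin (150uM)/dATP (147uM) reagent injection, pH 7.8; triplicates.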

Records with an inconclusive call do not appear. Calls of active or inactive are those of the source. Rule for the calls, unless noted: active = hit-call score of the fitted dose curve at least 0.9, where 1 is the maximum; inconclusive = response in the unintended direction; inactive = score below 0.9.

Cellular tumor antigen p53 (Homo sapiens), sequence (P04637 whole entry, looked up): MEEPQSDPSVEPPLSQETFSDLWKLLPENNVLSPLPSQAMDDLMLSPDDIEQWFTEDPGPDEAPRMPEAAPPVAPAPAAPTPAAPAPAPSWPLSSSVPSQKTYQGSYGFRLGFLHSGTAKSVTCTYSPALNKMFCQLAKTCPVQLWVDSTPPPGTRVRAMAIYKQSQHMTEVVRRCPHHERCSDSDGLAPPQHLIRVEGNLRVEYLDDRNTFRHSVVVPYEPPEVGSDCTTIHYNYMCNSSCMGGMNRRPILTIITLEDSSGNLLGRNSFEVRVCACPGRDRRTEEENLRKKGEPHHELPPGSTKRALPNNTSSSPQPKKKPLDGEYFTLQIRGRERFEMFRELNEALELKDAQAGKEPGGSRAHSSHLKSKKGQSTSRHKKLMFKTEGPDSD
PGR (gene 5241), sequence (P06401 whole entry, looked up): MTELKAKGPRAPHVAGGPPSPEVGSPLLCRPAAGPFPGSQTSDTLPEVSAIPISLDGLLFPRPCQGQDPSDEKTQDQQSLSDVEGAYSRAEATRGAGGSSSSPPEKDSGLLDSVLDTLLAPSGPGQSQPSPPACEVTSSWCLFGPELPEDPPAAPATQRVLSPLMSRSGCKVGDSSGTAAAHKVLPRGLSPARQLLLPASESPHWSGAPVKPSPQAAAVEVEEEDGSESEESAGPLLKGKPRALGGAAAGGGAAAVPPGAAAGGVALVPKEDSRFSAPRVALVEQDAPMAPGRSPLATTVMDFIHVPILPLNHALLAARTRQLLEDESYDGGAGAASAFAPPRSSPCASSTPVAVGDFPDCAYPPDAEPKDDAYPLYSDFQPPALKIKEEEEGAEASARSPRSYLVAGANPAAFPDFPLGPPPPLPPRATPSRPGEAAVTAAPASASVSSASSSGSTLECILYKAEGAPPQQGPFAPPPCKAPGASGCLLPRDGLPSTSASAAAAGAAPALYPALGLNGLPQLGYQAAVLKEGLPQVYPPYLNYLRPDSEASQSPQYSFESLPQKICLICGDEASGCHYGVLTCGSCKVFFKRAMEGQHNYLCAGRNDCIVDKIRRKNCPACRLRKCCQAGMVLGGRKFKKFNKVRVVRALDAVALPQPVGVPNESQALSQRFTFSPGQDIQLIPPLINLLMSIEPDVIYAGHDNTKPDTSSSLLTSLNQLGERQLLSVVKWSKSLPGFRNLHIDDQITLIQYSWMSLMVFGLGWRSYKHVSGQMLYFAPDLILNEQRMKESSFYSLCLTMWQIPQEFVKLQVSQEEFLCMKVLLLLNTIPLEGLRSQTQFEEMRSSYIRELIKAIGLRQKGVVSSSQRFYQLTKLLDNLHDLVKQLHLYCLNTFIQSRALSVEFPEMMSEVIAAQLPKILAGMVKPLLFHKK
Luciferin 4-monooxygenase (Photinus pyralis), sequence (P08659 whole entry, looked up): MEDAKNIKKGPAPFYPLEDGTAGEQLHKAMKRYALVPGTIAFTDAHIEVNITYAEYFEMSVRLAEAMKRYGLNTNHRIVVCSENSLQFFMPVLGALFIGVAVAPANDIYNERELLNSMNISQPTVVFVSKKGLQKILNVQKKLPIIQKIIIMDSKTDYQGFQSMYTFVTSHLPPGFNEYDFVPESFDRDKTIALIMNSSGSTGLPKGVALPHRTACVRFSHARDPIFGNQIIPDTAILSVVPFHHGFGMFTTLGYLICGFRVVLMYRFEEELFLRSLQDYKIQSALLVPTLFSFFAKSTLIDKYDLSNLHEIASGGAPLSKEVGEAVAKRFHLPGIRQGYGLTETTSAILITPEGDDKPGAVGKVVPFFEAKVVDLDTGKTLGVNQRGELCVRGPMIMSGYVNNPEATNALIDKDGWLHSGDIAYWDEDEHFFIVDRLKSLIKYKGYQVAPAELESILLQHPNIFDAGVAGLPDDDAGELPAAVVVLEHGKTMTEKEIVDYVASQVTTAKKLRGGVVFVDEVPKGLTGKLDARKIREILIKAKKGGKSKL
THRB (gene 7068), sequence (P10828 whole entry, looked up, the tested form may be a part): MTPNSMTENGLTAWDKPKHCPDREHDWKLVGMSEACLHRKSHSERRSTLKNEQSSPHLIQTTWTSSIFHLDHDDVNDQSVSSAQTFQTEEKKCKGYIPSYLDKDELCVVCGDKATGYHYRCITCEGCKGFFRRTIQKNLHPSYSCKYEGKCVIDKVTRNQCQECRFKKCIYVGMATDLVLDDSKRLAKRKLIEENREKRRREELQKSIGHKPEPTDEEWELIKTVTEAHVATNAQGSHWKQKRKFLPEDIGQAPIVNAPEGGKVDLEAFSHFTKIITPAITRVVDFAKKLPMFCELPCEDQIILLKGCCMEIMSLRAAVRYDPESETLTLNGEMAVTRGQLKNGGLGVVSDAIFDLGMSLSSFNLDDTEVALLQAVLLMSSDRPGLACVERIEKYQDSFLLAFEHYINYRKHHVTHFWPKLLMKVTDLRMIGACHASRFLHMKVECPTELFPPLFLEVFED
Retinoic acid receptor RXR-alpha (Homo sapiens), sequence (P19793 whole entry, looked up): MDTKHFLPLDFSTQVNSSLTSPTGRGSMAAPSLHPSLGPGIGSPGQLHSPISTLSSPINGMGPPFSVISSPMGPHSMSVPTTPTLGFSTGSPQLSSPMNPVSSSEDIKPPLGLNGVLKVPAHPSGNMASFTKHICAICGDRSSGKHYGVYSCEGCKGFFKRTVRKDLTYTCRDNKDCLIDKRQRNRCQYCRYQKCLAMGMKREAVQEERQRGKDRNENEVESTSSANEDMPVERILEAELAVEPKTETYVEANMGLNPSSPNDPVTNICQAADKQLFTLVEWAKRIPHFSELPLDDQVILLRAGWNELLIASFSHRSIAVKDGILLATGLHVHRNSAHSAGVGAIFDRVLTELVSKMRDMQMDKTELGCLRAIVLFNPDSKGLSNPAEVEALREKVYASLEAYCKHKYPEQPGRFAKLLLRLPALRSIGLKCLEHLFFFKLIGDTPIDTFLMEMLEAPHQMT

In the case of `NNc1nnc(Cc2ccncc2)c2ccccc12`, the result (in test [1]; in test [2]; with THRB (gene 7068); in [3]; in test [4]; in test [5]) was inactive.

With `C=CC(=O)CC`, the result in test [6] and in test [7] was inactive.

Turning to `COc1ccc(-c2cc(=S)ss2)cc1`, the call in test [6] and in [8] was inactive.

For the compound `Cc1cccc(C)c1NC(=O)CN1CCCC1`, the call in test [6] and in test [7] was inactive.

For the compound `CC(C(=O)O)c1ccc2c(c1)CC(=O)c1ccccc1S2` (configuration not stated), the result in [6] and in test [8] was inactive.

For the compound `CN(C)CCC=C1c2ccccc2C(C)(C)c2ccccc21`, the result in [7] was inactive.

With `ClCCl`, the outcome in test [6], in test [7] and in test [8] was inactive.

For `Nc1c(Cl)cc(Cl)cc1Cl`, the call in test [6], in test [7] and in test [8] was inactive.

On to `CN1CCC(=C2c3ccccc3CCc3sccc32)CC1`, for which the result in test [6] was inactive.

In the case of `C[C@H]1c2cccc(O)c2C(O)=C2C(=O)[C@]3(O)C(O)=C(C(N)=O)C(=O)[C@@H](N(C)C)[C@@H]3[C@@H](O)[C@@H]21`, the call in test [6] and in test [8] was inactive.

With `CCCC(=O)OCOC(=O)C1=C(C)NC(C)=C(C(=O)OC)C1c1cccc(Cl)c1Cl` (configuration not stated), the outcome (with PGR (gene 5241) [9]; in test [10]; in test [11]; in the test with PGR (gene 5241) [12]; with PGR (gene 5241) [13]) was inactive.

For `Cc1ccc(O)c([C@H](CCN(C(C)C)C(C)C)c2ccccc2)c1`, in test [8], the result was inactive.

In the case of `CC(C)(C)NCC(O)COc1cccc2c1CCC(=O)N2` (configuration not stated), the result in test [8] was inactive.

With `O=c1cccc(O)[nH]1`, the concentration at half-maximal activity (AC50) in test [14] was 9.01 µM (active). The result in test [15] and in [16] was inactive.

On to `CN(C)C(=S)N(C)C`, for which the result in test [14] was inactive. The AC50 in [16] was 79.5 µM (active).

Take `CCN1CCCC1CNC(=O)c1cc(S(=O)(=O)CC)c(N)cc1OC` (configuration not stated): the outcome in [8] was inactive.
